The values that follow come from PubChem BioAssay AID1637 (Sanford-Burnham Center for Chemical Genomics, 2009).

Each structure is given as a SMILES string. Among all 3,700 compounds or so, fewer than 10 were called active. A selection follows. A number with no mark means an inactive call. How the calls were made is not given here. Where only a bound is given, the exact number is not on record here.

A short description of the assay: NMR binding screen, influenza A RNA promoter, Kd (AID 1637). The settings on record: NMR binding to influenza A RNA promoter.
A word on the Kd: it is the constant that tells how readily two partners part at equilibrium. With `O=c1[nH]cc(NCc2ccco2)c(=O)[nH]1`, the Kd was over 4 mM.

Take `COc1cc(C)c(S(=O)(=O)N2CCN(C)CC2)cc1C`: the Kd was over 4 mM.

In the case of `COc1ccc(-c2c(OC)c3c(OC)c4c(cc3oc2=O)OC(C)(C)C=C4)cc1`, the Kd was over 4 mM.

Regarding `CNC(=O)CC1Sc2ccccc2NC1=O` (configuration not stated), the Kd is over 4 mM.

`[O-][n+]1onc2c1CCc1c-2nc(-c2ccccc2)n1O`: the Kd was over 4 mM.

On to `Cc1ccc(SCc2cc(=O)n3[nH]cnc3n2)cc1`, for which the Kd was over 4 mM.

With `O=S1(=O)NC(=NCc2ccco2)c2ccccc21`, the Kd was over 4 mM.

Consider `CN(C)S(=O)(=O)NCc1ccc2c(c1)OCO2`, for which the Kd is over 4 mM.

On to `CN1C(=O)C2CC=C(Cl)CC2C1=O` (configuration not stated), for which the Kd is over 4 mM.

Consider `Cc1cc(C)n(CCCC(=O)O)n1`, for which the Kd is over 4 mM.

Consider `O=C(NCc1cccc(Cl)c1)c1cnccn1`, for which the Kd is over 4 mM.

On to `O=C(NCc1ccc2c(c1)OCO2)c1cccs1`, for which the Kd was over 4 mM.

Regarding `Cc1cccc(N2C(=O)CCC2=O)n1`, the Kd was over 4 mM.

Regarding `CC(=O)c1c(O)c(C)c(O)c2c1OC1=CC(=O)C(C(C)=O)C(=O)C12C` (configuration not stated), the Kd is over 4 mM.

For the molecule `Cc1c(N=Cc2ccco2)c(=O)n(-c2ccccc2)n1C`, the Kd was over 4 mM.

Take `O=C(NCc1ccccc1Br)c1ccco1`: the Kd is over 4 mM.

Consider `O=C(O)c1ccc2snnc2c1`, for which the Kd was over 4 mM.

Take `CCOC(=O)CNc1ncnc2c1nnn2CC`: the Kd is over 4 mM.

For `O=C(Nc1nccs1)c1ccc(=O)[nH]n1`, the Kd was over 4 mM.

As to `NC(=O)C1CCN(S(=O)(=O)c2ccccc2)CC1`, the Kd was over 4 mM.

Consider `O=C(c1ccccc1)c1ccc(N2CCNCC2)cc1`, for which the Kd is over 4 mM.

In the case of `Fc1ccc(-c2n[nH]c(=S)n2CC2CCCO2)cc1` (configuration not stated), the Kd was over 4 mM.

Turning to `CCN1CCn2c1nc(N1CCOCC1)nc2=O`, the Kd was over 4 mM.

Regarding `c1cnc(N2CCNCC2)nc1`, the Kd was over 4 mM.

For `COc1ccc(/C=C2/NC(=S)NC2=O)cc1`, the Kd was over 4 mM.

As for `COC(=O)c1ccc2nc[nH]c2c1`, the Kd is over 4 mM.

On to `NCc1csc(-c2ccccc2)n1`, for which the Kd is over 4 mM.

With `Cc1cc(C)n(S(=O)(=O)c2cc(C)c(C)cc2C)n1`, the Kd is over 4 mM.

For `Cn1c(=O)n(C)c2cc(C(N)=O)ccc21`, the Kd was over 4 mM.

On to `S=c1[nH]nc(-c2cccnc2)n1Cc1ccccc1`, for which the Kd is over 4 mM.

For `Cn1nnc2cc(C(=O)Nc3cccnc3)ccc21`, the Kd is over 4 mM.

Consider `CC1(C)Cc2nc(N3CCOCC3)c(C#N)cc2CO1`, for which the Kd is over 4 mM.

On to `C=CCCCCCCCCCCCC(O)CC(O)CO` (configuration not stated) (tested in a mixture with another compound), for which the Kd was over 4 mM.

Take `Cn1ccnc1C(O)c1ccccc1` (configuration not stated): the Kd was over 4 mM.

`O=C1CNc2cc(C(=O)O)ccc2N1`: the Kd is over 4 mM.

In the case of `O=C(O)CSCc1ccc(Cl)cc1`, the Kd was over 4 mM.

Take `NC(=S)NC(=O)CN1C(=O)c2ccccc2C1=O`: the Kd is over 4 mM.

In the case of `Cc1ccc(-c2nn3c(C)nnc3s2)cc1N`, the Kd is over 4 mM.

Regarding `CN(C)c1nc(N2CCOCC2)c2cnn(C)c2n1`, the Kd was over 4 mM.

Turning to `CCc1noc(C)c1C(=O)N1CCCC1`, the Kd is over 4 mM.

On to `Cc1cc(N2C(=O)CCC2=O)n(-c2ccccc2)n1`, for which the Kd is over 4 mM.

For the molecule `CSc1nc(=O)[nH]c2c1CCC2`, the Kd is over 4 mM.

Take `NS(=O)(=O)c1ccccc1Cl`: the Kd was over 4 mM.

As to `NS(=O)(=O)c1ccc(NC(=O)C(F)(F)F)cc1`, the Kd is over 4 mM.

Regarding `C[C@@H]1OC(O[C@H]2[C@H](OC(=O)[C@]34CCC(C)(C)CC3C3=CCC5[C@@]6(C)CC[C@H](OC7O[C@@H](C)[C@H](O[C@@H]8OC[C@@H](O)[C@H](O)[C@H]8O)[C@@H](O)[C@H]7O)C(C)(C)C6CC[C@@]5(C)[C@]3(C)CC4O)OC[C@H](O)[C@H]2O)[C@H](O)[C@H](O)[C@H]1O[C@@H]1O[C@H](CO)[C@@H](O)[C@H](O)[C@H]1O` (some centres not stated), the Kd was over 4 mM.

Consider `O=S1(=O)CCC2CC=CCC21` (configuration not stated), for which the Kd was over 4 mM.

As to `O=C1CSC(=O)N1CN1CCCC1`, the Kd was over 4 mM.

Consider `CCc1ccccc1NC(=O)c1cnccn1`, for which the Kd is over 4 mM.

For the molecule `CC(=O)Nc1cc(C(N)=O)cc(C(N)=O)c1`, the Kd is over 4 mM.

For the molecule `CC1=NNC(=O)C1CCc1ccncc1` (configuration not stated), the Kd is over 4 mM.

Turning to `CC(=O)Nc1cccc(NC(=O)c2cccnc2)c1`, the Kd was over 4 mM.

For `CS(=O)(=O)N1CCN(C(=O)Cc2cccs2)CC1`, the Kd was over 4 mM.

Take `Nc1nonc1-c1nc2ccccc2[nH]1`: the Kd was over 4 mM.

With `CC1(C)CC2(C)N(N)C(=O)CN2C(=S)N1` (configuration not stated), the Kd was over 4 mM.

On to `CCN1CC2(C)CC[C@H](OC)[C@]34C2[C@H](O)C2(OCO[C@@]25C[C@H](OC)[C@H]2C[C@]3(O)C5[C@H]2O)C14`, for which the Kd was over 4 mM.

With `c1ccc(CCN2CCN(CCc3ccccn3)CC2)nc1`, the Kd is over 4 mM.

Take `O=P(c1ccccc1)(c1ccccc1)C1CCOCC1`: the Kd is over 4 mM.

In the case of `NC(=O)CSc1ccc2nnc(-c3ccccc3)n2n1`, the Kd is over 4 mM.

As to `CCSc1nc(N)c(NC(=O)c2ccco2)c(=O)[nH]1`, the Kd is over 4 mM.

For `C(=N\c1nccs1)/c1cccnc1`, the Kd was over 4 mM.

In the case of `CCOC(=O)c1ccc2c(c1)nnn2C`, the Kd was over 4 mM.

As to `Cc1ccc(CN2C3=NC(=O)CN3c3ccccc32)cc1`, the Kd is over 4 mM.

Turning to `Cc1ccc(/C=C2/C(=O)N=C(N)N2C)s1`, the Kd was over 4 mM.

Regarding `OC12C=CC(CC1)CC2`, the Kd is over 4 mM.

As for `Cc1cc(C(=O)NCc2cccnc2)no1`, the Kd was over 4 mM.

As for `O=C1NC(=S)S/C1=C/c1ccncc1`, the Kd is over 4 mM.

Regarding `Cc1[nH]c2ccccc2c1C(=O)CSc1ncn[nH]1`, the Kd was over 4 mM.

For `Cc1ccc(S(=O)(=O)CC(=O)N(C)C)cc1`, the Kd is over 4 mM.

With `Cc1nnsc1C(=O)O`, the Kd is over 4 mM.

Consider `NC(=O)C1CCN(C(=O)c2ccccc2F)CC1`, for which the Kd is over 4 mM.

For `Cc1cc(=O)oc2cc3c(cc12)OCCO3`, the Kd was over 4 mM.

Consider `Nc1cc(=O)[nH]c(=O)n1Cc1ccco1`, for which the Kd is over 4 mM.
